Screens: PubChem, several laboratories
ROMK primary: modulates human ROMK potassium channel activity | P48048 | Tet-inducible ROMK, thallium flux fluorescence; actives lie on both sides | B-score at 10 µM | 130,000 tested, 2% active | AID 1918;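 active = signal ratio slope over the read window, or its plate-corrected B-score, at least 3 SD from the plate mean, either direction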;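 also: B-score of the F/F0 ratio slope over 7 to 12 s after thallium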
p97 inhibitor: blocks human p97 ATPase activity; P55072; recombinant p97 ATPase, Kinase-Glo ATP luminescence, 3 h; inhibition, % at 8 µM; 220,000 tested, 0.42% active; AID 1481; in the data active = inhibition above about 15%;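 also: 0% = DMSO vehicle and 100% = wells lacking enzyme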
Target sequence (P55072 whole entry, looked up): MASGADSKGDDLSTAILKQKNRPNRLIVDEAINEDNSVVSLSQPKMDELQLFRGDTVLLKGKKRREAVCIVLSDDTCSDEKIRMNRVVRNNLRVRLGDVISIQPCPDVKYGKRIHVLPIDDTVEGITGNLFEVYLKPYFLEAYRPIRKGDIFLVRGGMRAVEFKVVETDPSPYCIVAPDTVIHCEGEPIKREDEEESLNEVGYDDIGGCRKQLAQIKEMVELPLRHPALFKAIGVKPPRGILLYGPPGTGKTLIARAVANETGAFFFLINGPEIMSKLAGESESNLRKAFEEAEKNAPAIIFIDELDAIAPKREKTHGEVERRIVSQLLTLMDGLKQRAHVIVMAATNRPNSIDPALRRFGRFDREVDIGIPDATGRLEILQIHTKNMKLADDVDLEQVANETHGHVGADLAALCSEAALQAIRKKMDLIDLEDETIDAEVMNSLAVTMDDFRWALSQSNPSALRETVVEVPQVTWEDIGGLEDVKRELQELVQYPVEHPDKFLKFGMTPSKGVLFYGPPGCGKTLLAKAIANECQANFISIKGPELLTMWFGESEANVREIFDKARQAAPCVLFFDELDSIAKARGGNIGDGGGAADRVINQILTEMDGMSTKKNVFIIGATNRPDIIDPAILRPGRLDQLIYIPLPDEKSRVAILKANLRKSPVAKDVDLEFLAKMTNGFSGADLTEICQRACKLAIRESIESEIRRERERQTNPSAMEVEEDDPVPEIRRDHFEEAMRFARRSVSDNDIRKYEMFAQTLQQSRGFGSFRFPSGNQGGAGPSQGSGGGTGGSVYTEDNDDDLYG
Lmaj promast: reduces viability of Leishmania major promastigotes. resazurin fluorescence viability. 200,000 tested, 9% active. inhibition, % at 10 µM; in the data active = inhibition above about 50%;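 also: promastigotes grown with compound for 44 hours at 28 °C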
Insulin prom inh: TRM-6 insulin promoter activity inhibition | TRM-6 cells (human fetal islet line), insulin promoter-eGFP reporter, imaging; reporter expression induced with tamoxifen | inhibition, % at 2 µM | 130,000 tested, 0.9% active | AID 1273;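 active = inhibition above the mean plus 3 SD, with well images judged a real hit on visual review, cut at about 60% in these data, passing the limit was not always enough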
HCT116 bCat-KO: beta-catenin-lacking colon tumor cell growth suppression. HCT116 beta-catenin knockout viability, CellTiter-Glo, 60 h; hits give low values. viability, % at 10 µM. 140,000 tested, 1.5% active. AID 818;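 active = viability at or under a set limit, the compound median less 4 SD, cut at about 6% in these data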;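 also: 0% = Hyamine 1622 control at 20 µM and 100% = untreated cell control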
PTEN del growth: suppresses growth of cells with PTEN deletion; HCT116 PTEN-null viability, CellTiter-Glo, 60 h; hits give low values; viability, % at 10 µM; AID 827; 140,000 tested, 1.2% active;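 active = viability at or below a set limit, 4 SD under the median of all tested compounds, cut at about 3.7% in these data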;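 also: PTEN knockout HCT116 line with beta catenin targeted HCT116 as companion control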
* marks the source's active call; other numbers are inactive results; . = no result shown. This is a sample that favours compounds with a hit; in the whole collection about 10% have one here.

SMILES | ROMK primary | p97 inhibitor | Lmaj promast | Insulin prom inh | HCT116 bCat-KO | PTEN del growth
O=C(Cn1cnc2c(oc3ccccc32)c1=O)NCc1ccccc1 | . | -5.1 | -2.7 | . | 94.7 | 102.1
CCOC(=O)C1C(c2ccc(O)c(O)c2)NC(=S)NC1(O)C(F)(F)F (stereo unspecified) | 0 | 3.5 | -2.8 | -100.0 | 90.8 | 96.5
CCOC(=O)/C(C#N)=C/c1ccc(OCC(=O)Nc2ccc(OC)cc2)c(OC)c1 | . | 1.5 | -2.7 | . | 80.6 | 60.5
CCNC(=S)N/N=C/c1cccs1 | 0.105 | -1.7 | 99.6* | -39.1 | 98.6 | 101.0
COc1ccc(Nc2nc3c(C)cccn3c(=O)c2C=NCc2ccccc2)cc1 | 0.00431 | 0.0 | 63.2* | 0.0 | . | .
Cc1cccc(NC(=O)C2(c3ccccc3)CC2(Cl)Cl)c1 (stereo unspecified) | 0.465 | 0.7 | 14.9 | . | 82.1 | 69.4
O=C(COc1ccc(C(=O)c2ccccc2)cc1)NC1CCCCC1 | -1.34 | -0.5 | 52.5* | 16.2 | 47.4 | 55.7
Cc1ccc(C(=O)N2N=C(CC(C)C)CC2(O)C(F)(F)F)o1 (stereo unspecified) | 0.098 | -1.0 | 2.4 | . | . | .
C=CCc1cccc(/C=N/NC(=O)CNc2ccccc2)c1O | -0.713 | -0.2 | -6.4 | -3.3 | 3.7* | 3.0*
CCn1ccnc1CN(C)Cc1cn(-c2ccccc2)nc1-c1ccc(OC)cc1F | -0.349 | -1.5 | 37.2 | -38.9 | . | .
CCn1c(COc2ccc(Cl)cc2)nnc1SCc1ccc(C#N)cc1 | -1.53 | -5.5 | 50.9* | 35.7 | 74.9 | 70.9
COc1ccc(Oc2ccc(-c3ccn[nH]3)cc2)cc1 | -0.735 | 4.8 | . | . | . | .
CC1CCN(C2CCN(S(=O)(=O)c3ccc(F)cc3)CC2)CC1 | . | -4.3 | 89.6* | -31.6 | 78.4 | 83.5
NS(=O)(=O)c1ccc(NC(=S)NCC2CCCO2)cc1 (stereo unspecified) | 0.581 | -0.1 | 55.0* | 1.3 | 84.5 | 93.5
OC(CNCC(c1ccc(Cl)cc1Cl)c1c[nH]c2ccccc12)c1ccccc1 (stereo unspecified) | -0.159 | 4.3 | 100.3* | -314.3 | . | .
Cc1nn(-c2ccccc2)c(Cl)c1C(=O)N1CCN(c2ncnc3c2cnn3-c2ccccc2)CC1 | . | 0.9 | 22.8 | . | 6.0* | 7.1
CCCSc1nnc(CNC(=O)C23CC4CC(CC(C4)C2)C3)n1Cc1ccccc1 | . | 3.5 | 13.4 | . | 106.9 | 100.7
CN(c1ccccc1)S(=O)(=O)c1ccc(NC(=S)Nc2ccccc2)cc1 | . | 4.2 | 92.7* | 25.8 | 95.8 | 96.1
Cc1nc(N)ncc1C(=O)Nc1ccccc1 | -0.281 | -1.4 | -4.2 | . | . | .
O=[N+]([O-])c1cccc2ccc(/C=C/c3ccc(Cl)cc3)nc12 | . | -2.6 | -1.5 | . | 61.1 | 57.9
COc1cc(CN2CCC(CO)(Cc3cccc(C(F)(F)F)c3)CC2)ccc1F | . | 2.3 | . | . | . | .
COc1cc(OC)cc(C(=O)Nc2ccccc2-c2nnn(CC(N)=O)n2)c1 | 0.478 | -2.4 | 1.7 | -50.0 | . | .
COc1c(S(=O)(=O)NCCN2CCOCC2)ccc(Cl)c1Cl | -0.951 | -0.6 | 67.1* | 21.9 | 100.3 | 108.0
CCc1ccc(-c2nc(CN3CCCC(C(=O)NCCc4ccc(OC)c(OC)c4)C3)c(C)o2)cc1 (stereo unspecified) | -1.58 | -10.3 | 83.2* | -121.4 | 1.9* | 3.0*
COCCNC(=S)N(CCc1c(C)[nH]c2ccc(Cl)cc12)Cc1cccs1 | 0.587 | 2.3 | 52.8* | -110.8 | . | .
SMILES | ROMK primary | p97 inhibitor | Lmaj promast | Insulin prom inh | HCT116 bCat-KO | PTEN del growth
NNC(=O)c1sccc1OCc1ccc(F)cc1 | -1.76 | 5.2 | -2.3 | -25.0 | . | .
COc1cccc(/C=N/NC(=O)c2ccccc2)c1OS(=O)(=O)c1ccccc1 | -0.0283 | -0.7 | 91.7* | -33.3 | 88.2 | 86.2
O=C(CSc1n[nH]c(=O)[nH]c1=O)N/N=C/c1ccccc1 | 0.958 | 0.9 | 55.6* | 24.7 | 98.8 | 93.2
COc1cc(C(=O)Oc2ccccc2/C=N/NC(=O)c2ccc(Cl)cc2Cl)cc(OC)c1OC | . | 5.1 | -0.1 | -2.3 | 2.7* | 2.4*
Cc1ccc(SCC(=O)NN2C(=O)c3ccccc3C2=O)cc1 | -0.0824 | 0.7 | -7.6 | -7.7 | . | .
O=C(CCc1nnc(COc2ccccc2)o1)NCc1ccccc1C(F)(F)F | -0.108 | 0.6 | -6.2 | . | . | .
CCOC(=O)C1=C(C)N=c2s/c(=C/c3ccccc3)c(=O)n2C1c1ccc(OC)c(OC)c1 (stereo unspecified) | . | -2.6 | 27.8 | -16.1 | 61.2 | 52.3
C=CCSc1ncc(C(=O)OCC)c(N)n1 | -0.641 | 4.1 | 5.4 | 100.0* | . | .
Cc1noc(C)c1C(=O)N1CCC(C(=O)c2ccc(F)cc2F)CC1 | . | 10.8 | . | . | . | .
CN(C)c1ccc(/C=C(/C(=O)c2ccc(Cl)cc2Cl)n2cncn2)cc1 | . | -2.8 | 50.7* | 41.4 | 45.4 | 37.0
O=C(c1cccc(C(F)(F)F)c1)C1CCCN(Cc2cccc(OCCO)c2)C1 (stereo unspecified) | 0.953 | -2.1 | 8.3 | . | . | .
CN(CCOCCOc1ccc(Cl)cc1Br)Cc1ccccc1 | -0.0848 | -0.9 | 87.2* | 7.7 | . | .
Fc1ccc(N2CCN(Cc3ccccn3)CC2)cc1 | 0.149 | 9.7 | -2.1 | . | . | .
COc1ccccc1C1C=C(c2ccc(Cl)cc2)Nc2nc(NS(C)(=O)=O)nn21 (stereo unspecified) | . | 4.4 | -10.9 | 44.4 | 94.6 | 91.9
Clc1ccc(CN=C2Nc3ccccc3CS2)cc1 | . | 3.7 | 18.4 | 29.4 | 87.9 | 75.0
O=C(CSc1nnc(-c2ccco2)n1-c1ccccc1)NCc1ccco1 | . | 7.0 | 0.4 | 80.6* | 83.7 | 84.3
CCOC(=O)c1[nH]c2ccc(OCC)cc2c1CCCN1C(=O)c2ccccc2C1=O | 0.546 | 3.8 | -7.6 | -5.6 | 81.1 | 91.6
COc1ccc(/C=N/OCC(=O)N=Nc2c(O)[nH]c3ccc(Br)cc23)cc1OC | -0.000542 | 0.6 | 63.5* | 59.3 | 87.9 | 89.7
COC(=O)Cn1c2ccc(OC)cc2c2nc(C)sc21 | . | 7.2 | . | . | . | .
O=c1[nH]c(-c2ccc3c(c2)OCO3)nc2c1sc(=S)n2-c1ccccc1 | -0.056 | 8.0 | 51.4* | . | . | .
O=C(CSc1nnc(-c2ccc(F)cc2)o1)Nc1ccc(S(=O)(=O)N2CCCC2)cc1 | . | 4.7 | -2.6 | 18.2 | 89.2 | 82.0
O=C(Cn1cc([N+](=O)[O-])cn1)NCc1cc2ccccc2[nH]1 | -0.668 | 1.3 | -7.6 | . | 95.5 | 87.0
O=C(N/N=C/c1ccccn1)c1cc([N+](=O)[O-])cc([N+](=O)[O-])c1 | 0.478 | 3.7 | 88.8* | 35.3 | . | .
O=C(CCNc1n[nH]c(=O)[nH]c1=O)N/N=C\c1cccc(OCc2ccccc2)c1 | -1.07 | 2.6 | 10.3 | . | . | .
O=C(NCCC1=CCCCC1)C(=O)NCC(c1ccco1)N1CCN(c2ccccc2)CC1 (stereo unspecified) | -0.212 | 4.6 | 88.5* | -20.7 | 71.8 | 70.2
O=C(/C=C/c1ccc(S(=O)(=O)N2CCOCC2)cc1)NCc1ccccc1Cl | . | 3.5 | 79.6* | 51.9 | 92.9 | 95.5
CCOc1c(Cl)cc(CNCC(O)c2ccccc2)cc1OC (stereo unspecified) | -0.134 | 1.1 | 26.4 | -22.2 | . | .
CCCCC[n+]1cccc2c3ccccc3ccc21 | -0.0945 | 7.2 | 100.3* | -33.3 | . | .
